The source of these data is PubChem BioAssay (NCI).

SMILES strings stand for the structures. The panel holds about 79,000 compounds, 15% with a hit somewhere; the sample as a whole holds those more often. Unmarked numbers belong to inactive results. Activity calls are given as the source filed them. Cut-off read from the data, not from the text of the source: active = growth inhibition above about 70%; inactive = the rest.

Test [1] in a line: NCI Yeast Anticancer Drug Screen. Data for the rad50 strain (AID 155).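 Note: 0% = growth of vehicle-only cultures of the same strain.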 Particulars: S. cerevisiae rad50 strain growth inhibition; at 50.0 µM; stronger effect = higher value. Put shortly:
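Vehicle-treated cultures provide the reference for the growth inhibition reported for compound-exposed, repair-deficient yeast.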

Test [2] in a line: NCI Yeast Anticancer Drug Screen. Data for the mec2-1 strain (AID 157). The conditions noted are these: S. cerevisiae mec2-1 strain, at 50.0 µM, stronger effect = higher value. Put shortly: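 Each compound was tested on mec2-1 yeast, a strain altered in DNA damage repair or cell cycle control. Growth inhibition is reported relative to vehicle.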
Test [3] in a line: NCI Yeast Anticancer Drug Screen. Data for the sgs1 mgt1 strain (AID 161).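 Note: 0% = growth of cultures given vehicle only.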 Particulars: S. cerevisiae sgs1 mgt1 strain, at 50.0 µM, stronger effect = higher value. Put shortly:
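Genetically altered yeast, compound exposure, growth inhibition relative to vehicle.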

Test [4] can be described thus: NCI Yeast Anticancer Drug Screen. Data for the cln2 rad14 strain (AID 165).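 Note: 0% = growth equal to vehicle treated cultures.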 The conditions noted are these: S. cerevisiae cln2 rad14 strain, at 50.0 µM, stronger effect = higher value. A digest of the protocol: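 Test compounds were added to cln2 rad14 yeast cultures; inhibition of growth was then determined by comparison with vehicle treatment.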
Test [5] in a line: NCI Yeast Anticancer Drug Screen. Data for the bub3 strain (AID 167). Particulars: S. cerevisiae bub3 mutant strain, at 50.0 µM, stronger effect = higher value. Put shortly:
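Mutant yeast screening strain plus compound; vehicle-treated cultures serve as the 0% inhibition reference.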

A short description of test [6]: NCI Yeast Anticancer Drug Screen. Data for the mlh1 rad18 strain (AID 175). Particulars: S. cerevisiae mlh1 rad18 strain growth inhibition; at 50.0 µM; stronger effect = higher value. Put shortly: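 Inhibition values reflect reduced growth of mutant yeast versus vehicle-treated controls following compound exposure; the mutations affect DNA damage repair.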

`O=C(Nc1ccc(F)cc1)c1cc2c(cc1Cl)Sc1nccn1S2(=O)=O`: the growth inhibition was -7% in test [1]; -4% in test [2]; -8.8% in test [3]; 16.9% in test [4]; 3.55% in test [5]; 2.7% in test [6].
In the case of `Brc1ccc(-c2oc3c4ccccc4c4ccccc4c3c2-c2ccc(Br)cc2)cc1`, the growth inhibition in test [1] was 32.5%; in test [2], 5.35%; in test [3] it was 17.8%; in test [4], -0.95%; in test [5], 2.9%; in test [6], 15.2%.
Consider `CC1CCC(C(C)C)C(NC(=O)c2cccnc2)C1` (stereo not given), for which the growth inhibition is 8.3% in test [1]; -7.45% in test [2]; -2.75% in test [3]; 13.9% in test [4]; 14.4% in test [5]; 8.75% in test [6].
`CN1CCCC1`: the growth inhibition is 2.05% in test [1]; 8.8% in test [2]; -2.15% in test [3]; 1.1% in test [4]; 16.6% in test [5]; -8.2% in test [6].
Regarding `O=C(c1cccc([N+](=O)[O-])c1)c1cccs1`, the growth inhibition in test [1] is 6.6%; in test [2] it was -7.2%; in test [3], -9.05%; in test [4], 4.3%; in test [5], -5.2%; in test [6], -4.05%.
`COC(=O)C(=C(C)C)S(=O)c1ccccc1` (stereo not given): the growth inhibition was -9.85% in test [1]; 1.4% in test [2]; -3.55% in test [3]; -16% in test [4]; -13.6% in test [5]; 3.45% in test [6].
Regarding `OC1CCC(C2CCCCC2)CC1` (stereo not given), the growth inhibition in test [1] was -8.5%; in test [2], -8.05%; in test [3] it was -2.65%; in test [4], 6.8%; in test [5], -14.3%; in test [6], -8.65%.
Take `CCOc1ncnc2ccc(Cl)cc12`: the growth inhibition is -8.65% in test [1]; -3.7% in test [2]; -4.45% in test [3]; -18.1% in test [4]; 0.65% in test [5]; 0% in test [6].
Take `CC(=O)N1CCOCC1`: the growth inhibition was 23.1% in test [1]; 1.55% in test [2]; 11.1% in test [3]; -28.6% in test [4]; -1.8% in test [5]; 21.1% in test [6].
Turning to `C[N+](C)(C)CCCCCc1c2nc(c(CCCCC[N+](C)(C)C)c3ccc([nH]3)c(CCCCC[N+](C)(C)C)c3ccc([nH]3)c(CCCCC[N+](C)(C)C)c3nc1C=C3)C=C2`, the growth inhibition in test [1] is 19.6%; in test [2], 3.85%; in test [3] it was 10%; in test [4] it was 3.8%; in test [5] it was 26.4%; in test [6], 85.2% (active).
For `Cn1c(=O)n2n(c1=O)C1C=CC2C2C=C(c3ccccc3)C21` (stereo not given), the growth inhibition is -18.4% in test [1]; -1.35% in test [2]; -0.8% in test [3]; 1.75% in test [4]; 36.5% in test [5]; 0.3% in test [6].
As for `O=c1c2c(-c3cc(-c4ccccc4)nc4[nH]n(-c5ccccc5)c(=O)c34)cc(-c3ccccc3)nc2[nH]n1-c1ccccc1`, the growth inhibition in test [1] is 0.45%; in test [2], -6.2%; in test [3], 0.35%; in test [4], -38.5%; in test [5], 4.85%; in test [6] it was -22.6%.
As for `Cc1cccc(C2=N/C(=C\c3ccc4c(c3)OC(O)O4)C(=O)O2)c1` (stereo not given), the growth inhibition is -1.9% in test [1]; 6.55% in test [2]; 4.95% in test [3]; 3.55% in test [4]; 7.05% in test [5]; -16.4% in test [6].
Turning to `N=C(N)n1[nH]c2c(c1=O)CCCC2`, the growth inhibition was 5.6% in test [1]; 6.75% in test [2]; -12.1% in test [3]; 6.25% in test [4]; 2.85% in test [5]; -19.4% in test [6].
Take `CCN(Cc1ccccc1)C(=O)Nc1c(Cl)cccc1Cl`: the growth inhibition in test [1] was -13.5%; in test [2], -30.1%; in test [3], 1.35%; in test [4], -1.5%; in test [5], -9.85%; in test [6], -4.05%.
Turning to `Cc1cc(=O)oc2cc3c(cc12)Oc1ccccc1O3`, the growth inhibition in test [1] was -6.85%; in test [2], -11.2%; in test [3] it was -0.95%; in test [4] it was 3.5%; in test [5], 5.8%; in test [6] it was -5%.
Regarding `CC(=O)Oc1ccc(NCNc2ccc(OC(C)=O)cc2)cc1`, the growth inhibition in test [1] is -11.8%; in test [2], 0.95%; in test [3], -3.2%; in test [4] it was -26.6%; in test [5], -2.25%; in test [6], -3.35%.
On to `CCN(CC)CCC1CCNCC1`, for which the growth inhibition in test [1] is 0.5%; in test [2] it was -25.2%; in test [3], -1.8%; in test [4], 15.8%; in test [5], -3.9%; in test [6] it was 5.75%.
`ON=C1c2cc(Cl)ccc2-c2ccc(Cl)cc21`: the growth inhibition in test [1] is 5.25%; in test [2] it was 4.05%; in test [3], 18.1%; in test [4], -40.8%; in test [5] it was 5.45%; in test [6], 16.6%.
For `CCc1ccc([OH2+])c(C(=O)[O-])c1.CCc1ccc([OH2+])c(C(=O)[O-])c1.CCc1ccc([OH2+])c(C(=O)[O-])c1.CCc1ccc([OH2+])c(C(=O)[O-])c1.[Cu+2].[Cu+2]`, the growth inhibition is 18.9% in test [1]; 2.5% in test [2]; 21.6% in test [3]; 29.3% in test [4]; 8.75% in test [5]; 20.9% in test [6].
